Bioassay records from PubChem BioAssay.
An excerpt weighted towards active compounds, which were near 2.6% of everything screened.
TAG inh: triacylglycerol accumulation inhibition | H9c2 cells, Nile Red lipid (TAG) fluorescence; cells loaded with 200 µM oleic acid | inhibition, % at 12.5 µM | 230,000 compounds, 0.66% hits | AID 651582;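 active = pattern-corrected inhibition of lipid staining of at least 50% with the nuclear-stain viability signal not falling by more than 50%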
697 NFkB inh: inhibitors of the PMA/ionomycin-induced NF-kB reporter in 697 B cells; 697 B-cell NF-kB luciferase reporter, 16 h; inhibition, % at 4 µM; 330,000 compounds, 0.33% hits; AID 435022; in the data active = inhibition above about 35%
COUP-TFII inh: inhibitors of human COUP-TFII (NR2F2); P24468; HEK293T NGFI-A luciferase reporter, luminescence; inhibition, % at 8.6 µM; 370,000 compounds, 0.7% hits;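 active = inhibition above a per-plate cutoff, mean inhibition of test wells between control levels plus 3 SD, cut at about 38% in these data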;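 also: cells cotransfected with COUP-TFII expression vector driving the NGFI-A reporter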
Target sequence (P24468 whole entry, looked up): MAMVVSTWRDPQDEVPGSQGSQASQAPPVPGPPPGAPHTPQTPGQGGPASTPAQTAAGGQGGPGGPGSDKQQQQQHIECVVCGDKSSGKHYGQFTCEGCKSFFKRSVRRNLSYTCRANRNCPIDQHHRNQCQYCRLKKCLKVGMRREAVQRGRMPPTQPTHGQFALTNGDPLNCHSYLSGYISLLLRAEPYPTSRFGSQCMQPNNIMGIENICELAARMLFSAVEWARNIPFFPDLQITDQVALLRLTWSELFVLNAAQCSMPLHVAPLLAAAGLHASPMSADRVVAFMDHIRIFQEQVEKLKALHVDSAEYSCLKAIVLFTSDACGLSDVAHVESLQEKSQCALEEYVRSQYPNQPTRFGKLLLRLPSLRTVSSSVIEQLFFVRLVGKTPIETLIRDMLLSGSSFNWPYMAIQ
H9c2 protect: protects H9c2 cardiomyocytes from peroxide injury; H2O2 injury protection, ATPLite, 2 h; protection from H2O2 cell death, % at 20 µM; 360,000 compounds, 0.63% hits;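 active = compounds giving at least 50% protection of heart cells from peroxide-induced death in the single-dose screen, raw or plate-pattern-corrected value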
Jurkat NFkB inh: inhibitors of the PMA/ionomycin-induced NF-kB reporter in Jurkat cells | PMA/ionomycin-induced NF-kB luciferase reporter, luminescence | inhibition, % at 4 µM | 330,000 compounds, 0.53% hits; in the data active = inhibition above about 50%
Gli-Sufu antag: antagonists of Gli-Sufu signaling; 340,000 compounds, 0.74% hits; Sufu-KO-LIGHT fibroblasts, Gli luciferase reporter luminescence; inhibition, % at 5 µM; AID 588413;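 active = inhibition above about 55%, limit read from the data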
Gli-Sufu confirm: confirmation of Gli-SUFU pathway antagonists. shares compounds with Gli-Sufu antag. Sufu-KO-LIGHT cells, Gli luciferase reporter, luminescence. inhibition, % at 5 µM. 2,500 compounds, 40% hits. AID 602428;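 active = mean inhibition at 5 µM reaching about 45%, limit read from the data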
Gli cytotox: cytotoxicity counter-screen for Gli-SUFU antagonists; shares compounds with Gli-Sufu antag; Sufu-KO-LIGHT cells cytotoxicity, ATP luminescence; cytotoxicity, % at 5 µM; 2,500 compounds, 32% hits;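 active = mean cytotoxicity at 5 µM above about 25%, limit read from the data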;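 also: cells exposed to compound overnight for roughly 16 to 18 hours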
Wnt3a cs: Wnt3a reporter inhibition counter-screen; Wnt-LIGHT cells, Wnt3a-driven luciferase reporter, luminescence; inhibition, % at 6.25 µM; 2,500 compounds, 20% hits; AID 651995; shares compounds with Gli-Sufu antag;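 active = mean inhibition above about 25%, limit read from the data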
A number is an active result.

`COC(=O)C1CN(Cc2ccccc2)CCS(=O)(=O)N1Cc1cn(Cc2cccc(Cl)c2)nn1` (stereo not drawn) gave COUP-TFII inh inactive.
Screening Cc1cc(C)n2nc(N)c(N=Nc3ccc(Cl)cc3)c2n1 returned 697 NFkB inh inactive, COUP-TFII inh inactive, H9c2 protect inactive, Jurkat NFkB inh inactive, Gli-Sufu antag 81, Gli-Sufu confirm inactive, Gli cytotox inactive and Wnt3a cs inactive.
COc1ccccc1CN(C(=O)Cc1cccs1)C(C(=O)NC1CCCC1)c1ccncc1 (stereo not drawn) was read as 697 NFkB inh inactive, COUP-TFII inh inactive, H9c2 protect inactive, Jurkat NFkB inh inactive, Gli-Sufu antag 56, Gli-Sufu confirm inactive, Gli cytotox 27 and Wnt3a cs inactive.
For CC1(C)Cc2c(sc3nc(-c4ccccc4)n(N)c(=O)c23)CO1 the results were TAG inh inactive, 697 NFkB inh inactive, COUP-TFII inh inactive, H9c2 protect inactive, Jurkat NFkB inh inactive, Gli-Sufu antag 74, Gli-Sufu confirm inactive, Gli cytotox inactive and Wnt3a cs inactive.
For O=C(Cn1c(=O)oc2ccccc21)Nc1ccc(S(=O)(=O)N2CCCCC2)cc1 the results were TAG inh inactive, 697 NFkB inh inactive, COUP-TFII inh inactive, H9c2 protect inactive, Jurkat NFkB inh inactive, Gli-Sufu antag inactive, Gli-Sufu confirm inactive, Gli cytotox inactive and Wnt3a cs inactive.
Screening C=CCn1c(SCC(=O)Nc2ccccc2-c2ccccc2)nnc1-c1ccccc1 returned COUP-TFII inh inactive.
CC(C)NS(=O)(=O)c1ccc(OCC(=O)N2CCCC2)cc1 was read as 697 NFkB inh inactive, COUP-TFII inh inactive, H9c2 protect inactive, Jurkat NFkB inh inactive and Gli-Sufu antag inactive.
For Cc1cc(Nc2ccc([N+](=O)[O-])cc2)c2ccccc2n1 the results were 697 NFkB inh inactive, COUP-TFII inh inactive, H9c2 protect inactive, Jurkat NFkB inh inactive, Gli-Sufu antag 56, Gli-Sufu confirm inactive, Gli cytotox inactive and Wnt3a cs inactive.
Cc1nc2ccccc2c2oc(C(=O)N3CCN(c4ccc([N+](=O)[O-])cc4)CC3)cc12 was read as 697 NFkB inh inactive, COUP-TFII inh inactive, H9c2 protect inactive, Jurkat NFkB inh inactive, Gli-Sufu antag 59, Gli-Sufu confirm inactive, Gli cytotox 28 and Wnt3a cs inactive.
`CN(C)C(=O)C[C@H]1C[C@@H]2c3cc(NC(=O)NC4CCCC4)ccc3O[C@@H]2[C@@H](CO)O1` gave COUP-TFII inh inactive.
O=C(CSc1ncccc1-c1nc2ccccc2[nH]1)NCc1ccco1 was read as 697 NFkB inh inactive, COUP-TFII inh inactive, H9c2 protect inactive, Jurkat NFkB inh inactive, Gli-Sufu antag 58, Gli-Sufu confirm inactive, Gli cytotox 27 and Wnt3a cs inactive.
`CC[C@@H](C)[C@H](C(CC(=O)N1CCCC1[C@@H](OC)[C@H](C)C(=O)N[C@H](Cc1ccccc1)c1nccs1)OC)N(C)C(=O)[C@H](NC(=O)[C@@H](C(C)C)N(C)C)C(C)C` (stereo partly drawn) gave TAG inh inactive, COUP-TFII inh inactive, H9c2 protect inactive, Gli-Sufu antag inactive, Gli-Sufu confirm 70, Gli cytotox 62 and Wnt3a cs 40.
For COc1ccc2[nH]c(=O)c(-c3nnn(-c4ccccc4)n3)cc2c1 the results were TAG inh inactive, 697 NFkB inh inactive, COUP-TFII inh inactive, H9c2 protect inactive, Jurkat NFkB inh inactive and Gli-Sufu antag inactive.
Screening Cc1ccc([N+](=O)[O-])cc1N=Nc1c(-c2ccc([N+](=O)[O-])cc2)[nH]n(C(N)=S)c1=O returned TAG inh inactive, H9c2 protect inactive, Gli-Sufu antag 58, Gli-Sufu confirm 60, Gli cytotox inactive and Wnt3a cs 47.
`CN(C(=O)[C@@H]1CC=C[C@@H]2CCN(C3CCCCC3)C(=O)[C@@H]21)c1ccccc1` gave COUP-TFII inh inactive.
Screening COc1ccc(N2CCN(C(=S)Nc3ccccc3)CC2)cc1 returned TAG inh inactive, 697 NFkB inh inactive, COUP-TFII inh inactive, H9c2 protect inactive, Jurkat NFkB inh inactive and Gli-Sufu antag inactive.
Screening CC(C)C(C)(C#N)NC(=O)CSc1nnc(-c2ccncc2)n1Cc1ccccc1 (stereo not drawn) returned TAG inh inactive, 697 NFkB inh inactive, COUP-TFII inh inactive, H9c2 protect inactive, Jurkat NFkB inh inactive, Gli-Sufu antag 95, Gli-Sufu confirm inactive, Gli cytotox inactive and Wnt3a cs inactive.
`Cc1ccn2cc(CCNC(=O)CC(C)(C)C)nc2c1` gave TAG inh inactive, 697 NFkB inh inactive, COUP-TFII inh inactive, H9c2 protect inactive, Jurkat NFkB inh inactive and Gli-Sufu antag inactive.
CCOC(=O)c1ccc(N2C(=O)c3n[nH]c(-c4ccco4)c3C2c2cccc([N+](=O)[O-])c2)cc1 (stereo not drawn) was read as 697 NFkB inh inactive, COUP-TFII inh inactive, H9c2 protect inactive, Jurkat NFkB inh inactive, Gli-Sufu antag 99, Gli-Sufu confirm inactive, Gli cytotox inactive and Wnt3a cs inactive.
Screening COc1ccccc1CC(=O)NC1CCCCCC1 returned 697 NFkB inh inactive, COUP-TFII inh inactive, H9c2 protect inactive, Jurkat NFkB inh inactive, Gli-Sufu antag inactive, Gli-Sufu confirm inactive, Gli cytotox inactive and Wnt3a cs inactive.
Screening NC(N)=NC(N)=Nc1ccc(SC(F)(F)F)cc1 returned 697 NFkB inh inactive, COUP-TFII inh inactive, H9c2 protect inactive, Jurkat NFkB inh inactive, Gli-Sufu antag 67, Gli-Sufu confirm 72, Gli cytotox 28 and Wnt3a cs 94.
`Cn1cc(/C=C/c2cc[n+](C)cc2)c2cc(F)ccc21` gave H9c2 protect inactive and Gli-Sufu antag inactive.
Screening CCCCNC(=O)C[C@H]1C[C@@]2(C(=O)OC)C(=C[C@H](C(C)(C)C)O[C@@H]2C)N(Cc2ccc3c(c2)OCO3)C1=O returned COUP-TFII inh inactive.
Screening Cc1sc2ncnc(N3CCN(S(=O)(=O)c4ccc(C(C)(C)C)cc4)CC3)c2c1C returned TAG inh inactive, 697 NFkB inh inactive, COUP-TFII inh inactive, H9c2 protect inactive, Jurkat NFkB inh inactive, Gli-Sufu antag inactive, Gli-Sufu confirm 61.2, Gli cytotox 25.4 and Wnt3a cs inactive.
